Each structure is given as a SMILES string. The campaign covered roughly 96,000 compounds. About 100 (0.1%) were called active. The entries come from a sample that favours actives as a whole. Potency and affinity values are given separately. Values without a mark were called inactive.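 Rule for the calls: active = displacement above 50% at 20 µM plus a fluorescence interference ratio under 1.5; inactive = the rest.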

The assay deals with Bcl-2-like protein 10 (Homo sapiens) (UniProt Q9HD36). The experiment in a line: Bcl-B/TR3 peptide binding disruption – biochemical, fluorescence polarization, FITC-TR3 peptide, selectivity assay for Bfl-1 inhibitor project, primary screen (AID 748).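 Note: plate controls were wells without compound for no effect and wells lacking Bcl-B protein for full effect.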 Conditions: FP displacement of FITC-TR3 peptide from Bcl-B; at 20 µM; active compounds read high. For orientation: In fluorescence polarisation assays a small probe gives low polarisation when free and higher when bound to something large.
For `CCOC(=O)C1CCN(C(=O)Nc2ccc3nc(-c4ccco4)c(-c4ccco4)nc3c2)CC1`, the displacement was 95.6%.

Turning to `O=S(=O)(c1ccc(S(=O)(=O)N2CCCN(Cc3ccccc3)C2)cc1)N1CCCCCC1`, the displacement was 0.8%.

Consider `CCS(=O)(=O)C(=C1NCCO1)S(=O)(=O)CC`, for which the displacement is 1.6%.

Take `O=c1c(-c2ccccc2)coc2c(CN3CCCC3)c(O)ccc12`: the displacement is 0.4%.

Take `CC(/C=C/c1ccco1)=N/NC(=O)Cc1cccs1`: the displacement was -47.4%.

Regarding `CC(=O)Nc1ccc(NC(=O)Cn2cc3c(n2)CCCC3)cc1`, the displacement is -10.4%.

As to `CCCOc1ccc(Cc2nn3c(=O)/c(=C/c4ccco4)sc3nc2=O)cc1`, the displacement was -5.7%.

Consider `Cc1ccc(S(=O)(=O)NC(=O)c2cc(C)n(CCCN3CCOCC3)c2C)cc1`, for which the displacement was 8.5%.

As to `COc1ccccc1-c1nn2c(-c3ccccc3Cl)nnc2s1`, the displacement was 5.7%.

In the case of `Cc1sc2nc(SCc3nc4ccccc4[nH]3)n(Cc3ccco3)c(=O)c2c1C`, the displacement is -8.7%.

Regarding `CSCCC(NC(=O)c1ccco1)C(=O)OCC(=O)Nc1ncc(Cl)c(C)c1Cl` (stereo unspecified), the displacement was 14.7%.

With `CCOC(=O)c1cnc(-n2nc(C)cc2C)nc1Nc1ccc(OC)cc1`, the displacement was 0.6%.

For `O=S(=O)(c1ccccc1)N1CCSC1c1ccco1` (stereo unspecified), the displacement was -4.6%.

For the compound `Cc1cccc(N(C)S(=O)(=O)c2ccc3c(c2)CCC(=O)N3)c1`, the displacement was -24.5%.

Consider `CCCC(=O)N1CCc2cc(-c3nc(N)sc3C)ccc21`, for which the displacement was 0.7%.

With `O=C1C(C2=NC(C(=O)O)C3C(=O)N(c4ccccc4)C(=O)C23)=C(O)c2ccccc21` (stereo unspecified), the displacement was -7%.

In the case of `CCN(CC)c1ccc(C(=O)OCc2cc(=O)oc3cc(O)ccc23)cc1`, the displacement is 0%.

With `O=C1CC(Cc2ccccc2)C(=O)N1Cc1ccco1` (stereo unspecified), the displacement was 0%.

Consider `CSc1ccc(S(=O)(=O)Nc2ccc3c4c(cccc24)CC3)cc1`, for which the displacement was 0.8%.

For the compound `CC(C)Cn1c(N2CCN(C(=O)c3cccs3)CC2)nc2ccccc21`, the displacement is -1.5%.

As to `CC(=O)Nc1ccc(S(=O)(=O)NC2=C(N3CCN(c4ccc(F)cc4)CC3)C(=O)c3ccccc3C2=O)cc1`, the displacement is 30.5%.

As for `Cc1ccc(S(=O)(=O)CCC(=O)OCC(=O)Nc2ncc(Cl)cc2Cl)cc1`, the displacement was 24.5%.

On to `Cc1ccc(C(=O)CSc2cc(C)nc(SCC(=O)c3ccccc3)n2)cc1`, for which the displacement was -6.6%.

For the compound `CCCCOc1ccc(C(=O)Nc2ccc(N3CCN(C)CC3)cc2)cc1`, the displacement is -3.7%.

On to `c1coc(-c2nc(-c3ccco3)c(-c3ccco3)nc2-c2ccco2)c1`, for which the displacement is 43.1%.

On to `CCC(C)(C)n1nnnc1C(c1ccc2ncccc2c1)N1CCN(c2nc3ccccc3s2)CC1` (stereo unspecified), for which the displacement was -13.1%.

On to `CCSc1nnc(NC(=O)c2cnccn2)s1`, for which the displacement is 58.3% (active).

On to `C/C(N)=C(/C#N)C(=O)COC(=O)CSc1ccc2ccccc2c1`, for which the displacement is -15.4%.

Consider `Cn1cccc1-c1nc2ccc(NC(=O)c3ccc([N+](=O)[O-])cc3)cc2[nH]1`, for which the displacement was 3.8%.

In the case of `Cc1cc(C)cc(OCC(=O)Nc2ccc(N3CCCC3)cc2)c1`, the displacement is 17.3%.

With `Cc1ccc(C=C2C(=O)c3ccccc3C2=O)s1`, the displacement was 4.7%.

Turning to `Cc1cc(S(=O)(=O)Nc2ccccc2C(=O)O)ccc1Cl`, the displacement is -4.3%.

For `Cc1ccc(S(=O)(=O)N2CCCCC2)cc1C(=O)Nc1ccc2cn[nH]c2c1`, the displacement was 5.9%.

For `Cc1oc2cc3c(C(=O)N4CCCCC4)c(C)oc3cc2c1C(=O)N1CCCCC1`, the displacement was 6.1%.

For `c1coc(-c2nnc3sc(-c4cccs4)nn23)c1`, the displacement is 4.7%.

Regarding `CCN1CCN(c2cc(C)c3cc(NC(=O)c4cccnc4Cl)ccc3n2)CC1`, the displacement is 25.4%.

For `COc1ccc(C(C)=O)c2c(O)cccc12`, the displacement is -7%.

Regarding `O=C(CCc1nc2ccccc2s1)OCC(=O)N1CCN(C(=O)c2ccco2)CC1`, the displacement is -8%.

For `COc1ccc(Cl)cc1C(=O)Nc1ccc(S(=O)(=O)N2CCCC2)cc1`, the displacement is -12.1%.

As for `CC1CCCN(C(=O)c2ccc3c(c2NCCO)C(=O)c2ccccc2C3=O)C1` (stereo unspecified), the displacement was 37%.

For the compound `O=C(Nc1ccc(F)cc1F)c1noc2c1CCC2`, the displacement was 46.1%.

On to `C=CCn1c(=O)c2ccccc2n2c(SCc3cc(=O)n4ccsc4n3)nnc12`, for which the displacement was 6.2%.

Take `COc1ccc(CN2C(=O)CN(C3CCCCCC3)C(=O)C2c2ccc(F)cc2)cc1` (stereo unspecified): the displacement is -2.9%.

With `Cc1ccc(S(=O)(=O)NCC(=O)OC(C)C(=O)Nc2ncc(Cl)cc2Cl)cc1` (stereo unspecified), the displacement was -1.5%.

In the case of `Cc1cc(C)n(Cc2ccc(C(=O)O)cc2)n1`, the displacement was -12.7%.

Turning to `CCCNC(=O)c1c(N)n(-c2ccc3c(c2)OCO3)c2nc3ccccc3nc12`, the displacement was 8.6%.

On to `CCOC(=O)c1[nH]c2cc3c(cc2c1NC(=O)CN1CCCCC1C)OCO3` (stereo unspecified), for which the displacement is 9.5%.

On to `O=C(c1ccc(N2CCNCC2)cc1)c1cccnc1`, for which the displacement was -3.4%.

With `c1csc(Cn2c(-c3cccs3)nc3ccccc32)c1`, the displacement is -27.7%.

On to `CCCn1c(=O)c2c(c3ccccc31)OC(C)C(=O)N2` (stereo unspecified), for which the displacement is 4.5%.

Turning to `COc1ccc(C(CNC(=O)c2ccc(S(=O)(=O)N3CCOCC3)cc2)N2CCCCC2)cc1` (stereo unspecified), the displacement was 0.7%.

`Cc1nnc(NC(=O)COc2ccccc2)s1`: the displacement is -16.7%.

Regarding `CC1CCN(C(=O)c2ccc3c(c2NCCO)C(=O)c2ccccc2C3=O)CC1`, the displacement is 27.9%.

On to `Cc1ccc(S(=O)(=O)Cc2ccc(C(=O)N3CCCCCC3)o2)cc1`, for which the displacement is 21.6%.

With `O=C1C(C=Nc2ccccc2O)=C(O)c2ccccc21`, the displacement was -6.7%.

On to `NC(=O)c1cc(Cc2ccccc2)sc1NC(=O)c1ccco1`, for which the displacement is 0%.

For the compound `CC(=O)Nc1cc(S(=O)(=O)Nc2ccccc2C)c(C)cc1C`, the displacement is -3.3%.

On to `CCCCCCNc1nc(NCc2ccco2)nc(OCC)n1`, for which the displacement is -31.5%.

As to `CCOC(=O)CC(N)c1ccc(OC)cc1` (stereo unspecified), the displacement was 14.7%.

For the compound `Cc1cc(C)cc(OCC(=O)OCC(=O)Nc2ccc(Cl)cn2)c1`, the displacement is -13.6%.

Consider `O=C(Nc1ccccc1C(=O)N1CCOCC1)c1noc2c1CCCC2`, for which the displacement is -1.4%.

The values are drawn from PubChem BioAssay AID748 (Sanford-Burnham Center for Chemical Genomics, 2007).
